Test results from PubChem BioAssay (NCATS).
Records with an inconclusive call do not appear. Entries that show only a call come without a potency. Calls of active or inactive are those of the source. The call rests on the fitted dose curve; in most records, active means well fitted cell-killing curve with a large enough effect; inconclusive means small, poorly fitted or top-dose-only effect; inactive means flat fitted curve, though single readings scatter.

Assay: Cell Viability - LYMP2-008 (AID 980); further: nearly all actives have a fitted effect of over 60% in size
Settings: LYMP2-008 lymphoblastoid cell viability, qHTS; series mostly up to 92.2 µM
Text: NIH Chemical Genomics Center [NCGC]
NIH Molecular Libraries Screening Centers Network [MLSCN]
National Institutes of Environmental Health Sciences [NIEHS]
National Toxicology Program [NTP]
We have developed a 1536-well cell-based assay for quantitative high throughput screening (qHTS) against a number of cell lines to determine in vitro cytotoxicity of small molecules. This particular assay uses a human lymphoblastoid cell line (LYMP2-008) purchased from Coriell Institute for Medical Research.
NCGC Assay Protocol Summary:
The CellTiter-Glo luminescent cell viability assay (Promega) is a homogeneous method to measure the number of viable cells in culture. The end point readout of this assay is based on quantitation of intracellular ATP, an indicator of metabolic activity, using the luciferase reaction. Luciferase catalyzes the oxidation of beetle Luciferin to oxyluciferin and light in the presence of ATP. The luminescent signal is proportional to amount of ATP present.
Using the CellTiter-Glo luminescent cell viability assay, the amount of cellular ATP was measured in the lymphoblastoid cell line with complete culture medium following compound treatment for 24 hours. The assay was performed in opaque white Kalypsys 1536-well plates. In the screen, tetraoctylammonium bromide was used as positive control. Library compounds were measured for their ability to cause acute toxicity in the cell line, as reflected by a decrease in intracellular ATP levels, in a concentration-dependent manner. […] AC50 values were determined from concentration-response data modeled with the standard Hill equation.
qHTS protocol for CellTiter Glo lymphoblastoid cellular assay
[Step] [Parameter] [Value] [Description]
1. Reagent; 5 uL; 2500 lymphoblastoid cells/well
2. Time; 5 hr; 37 C incubation
4. Controls; 23 nL; Tetraoctylammonium bromide 6.4pM to 92 uM
5. Time; 24 hr; 37 C incubation
6. Reagent; 5 uL; CellTiter Glo reagent
7. Time; 30 min; Room Temperature
8. Detection; Luminescence; Viewlux plate reader
Keywords: cell viability, cytotoxicity, lymphoblastoid cell line, luminescence, NTPHTS, NTPHTS_NCGC, NIEHS, DSSTox, MLSMR, MLSCN, NIH Roadmap, qHTS, NCGC

| Structure (SMILES) | Potency |
| --- | --- |
| NCCCCCCN | inactive |
| Nc1nc(-c2ccccc2)cs1 | inactive |
| CNc1ccc([N+](=O)[O-])cc1 | inactive |
| O=[N+]([O-])c1cccc(Cl)c1 | inactive |
| Nc1ccccc1S(=O)(=O)O | inactive |
| Cc1cccc(C)c1[N+](=O)[O-] | inactive |
| Fc1ccccc1 | inactive |
| CCCCC(=O)N(C)C | inactive |
| O=C(Cl)c1cccc([N+](=O)[O-])c1 | inactive |
| CCC(O)C(C)(C)C (stereo not given) | inactive |
| C1CCCC1 | inactive |
| CN(C)c1cccc(O)c1 | inactive |
| CCCCC(CC)C(=O)O (stereo not given) | inactive |
| BrC(Br)C(Br)Br | inactive |
| ICCc1ccccc1 | inactive |
| O=C(O[C@@H](C(=O)O)[C@@H](OC(=O)c1ccccc1)C(=O)O)c1ccccc1 | inactive |
| C1CCOC1 | inactive |
| NC=O | inactive |
| Cc1ccc(C)c(N)c1 | inactive |
| COCCOC(=O)c1ccccc1C(=O)OCCOC | inactive |

| Structure (SMILES) | Potency |
| --- | --- |
| C=Cc1ccc(C=C)cc1 | inactive |
| CCCCCCC=O | inactive |
| Nc1cc(Cl)c(N)c(Cl)c1 | inactive |
| Cc1cccc2ccccc12 | inactive |
| O=C(O)c1cc(Cl)cc(Cl)c1 | inactive |
| COc1cccc(N)c1 | inactive |
| Cc1ccc(C)o1 | inactive |
| O=[N+]([O-])c1ccccc1CCO | inactive |
| CC/C=C1/OC(=O)c2ccccc21 | inactive |
| O=C(O)c1ccc(Cl)cc1Cl | inactive |
| C=C(C)C(=O)OC | inactive |
| Clc1ccc(Cl)c(Cl)c1Cl | inactive |
| C/C=C1\CC2C=CC1C2 (stereo not given) | inactive |
| Cc1cc(C)cc([N+](=O)[O-])c1 | inactive |
| c1ccc(Nc2ccccc2)cc1 | inactive |
| O=[N+]([O-])c1ccc(NCCO)c(OCCO)c1 | inactive |
| O=C(O)c1ccc(Cl)c(Cl)c1 | inactive |
| CCOc1ccc(NC(C)=O)cc1N | inactive |
| O=C1NC(=O)c2cc([N+](=O)[O-])ccc21 | inactive |
| C=C(C)C(=O)OCC(C)O (stereo not given) | inactive |
